High-throughput results: PubChem, National Center for Advancing Translational Sciences (NCATS)
Pol iota inh: blocks human DNA polymerase iota activity; Pol iota fluorescent replication assay, 10 min; Q9UNA4; AID 588590; Potency, µM (top dose mostly 115 µM), inactives show at the top dose activity, negative = inhibition, actives largely listed as inhibitors; actives 1% (n = 390,000)
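Fluorescent replication assay read twice, at 0 min and 10 min after adding 50 nM (final) substrate. Enzyme (10 nM) and compounds were first incubated 15 min at room temperature; enzyme-free buffer wells were negative controls.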
Pol eta inh: inhibitors of human DNA polymerase eta; Q9Y253; recombinant Pol eta, fluorescent DNA replication assay; Potency, µM (highest dose often 114 µM), inactives show at the highest dose activity change, negative = inhibition, actives largely listed as inhibitors; actives 1.2% (n = 390,000); also: % is scaled to controls: 0 for no effect and ±100 for the full control effect
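Pol eta at 10 nM preincubated with compounds 15 min at room temperature; reaction started with fluorescent substrate (50 nM final) and read kinetically at 0 and 10 min.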
Pol beta inh: DNA polymerase beta (human) inhibition. Pol beta primer extension/strand displacement, fluorescence kinetic. P06746. Potency, µM (doses to about 114 µM), inactives show at the top dose activity change, negative = inhibition, usual class: inhibitors. actives 1.3% (n = 340,000); also: % is scaled to controls: 0 for no effect and ±100 for the full control effect
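Preincubation: enzyme (10 nM) with compound, 15 min, RT. Reaction: substrate added to 50 nM final. Reads: 0 and 10 min. Analysis: normalized, Hill fit.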
L3MBTL1 block: blocks human L3MBTL1. Q9Y468. AlphaScreen L3MBTL1–H3K9me1 peptide binding. Potency, µM (top dose mostly 57.1 µM), without a hit: top-dose activity, negative = inhibition, actives largely listed as inhibitors. actives 0.66% (n = 230,000); also: % is scaled to controls: 0 for no effect and ±100 for the full control effect; nearly all actives have a fitted effect of over 60% in size
Target sequence (Q9Y468 whole entry, looked up): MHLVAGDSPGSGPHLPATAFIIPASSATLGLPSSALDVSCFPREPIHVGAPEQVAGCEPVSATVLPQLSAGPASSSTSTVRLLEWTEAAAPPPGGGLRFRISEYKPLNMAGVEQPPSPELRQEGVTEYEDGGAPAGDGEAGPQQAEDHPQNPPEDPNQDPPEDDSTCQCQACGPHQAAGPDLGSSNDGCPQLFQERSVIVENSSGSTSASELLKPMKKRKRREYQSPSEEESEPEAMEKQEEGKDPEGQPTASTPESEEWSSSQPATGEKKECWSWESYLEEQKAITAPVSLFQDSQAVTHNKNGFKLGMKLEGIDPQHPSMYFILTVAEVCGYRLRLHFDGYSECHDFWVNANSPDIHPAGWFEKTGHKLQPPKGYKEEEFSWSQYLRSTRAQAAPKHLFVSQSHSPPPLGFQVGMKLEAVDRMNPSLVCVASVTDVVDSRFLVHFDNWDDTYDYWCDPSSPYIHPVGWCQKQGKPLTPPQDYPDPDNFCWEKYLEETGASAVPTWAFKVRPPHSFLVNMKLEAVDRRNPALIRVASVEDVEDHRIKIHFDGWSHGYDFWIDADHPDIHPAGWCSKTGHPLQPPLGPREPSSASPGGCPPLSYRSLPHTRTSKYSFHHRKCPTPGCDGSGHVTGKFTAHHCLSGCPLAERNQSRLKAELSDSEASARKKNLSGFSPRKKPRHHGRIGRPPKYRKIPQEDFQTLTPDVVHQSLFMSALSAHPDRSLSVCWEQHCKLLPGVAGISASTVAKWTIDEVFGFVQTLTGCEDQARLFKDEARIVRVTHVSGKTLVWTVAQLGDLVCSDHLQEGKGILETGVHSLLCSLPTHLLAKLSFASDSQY
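AlphaScreen assay: L3MBTL1 (50 nM final) was preincubated 30 min at room temperature with biotinylated H3(1-15)K9me1 peptide (75 nM final), then 30 min with library compounds; streptavidin donor and nickel chelate acceptor beads (10 ug/mL final) added, 30 min dark.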
Pol kappa inh: DNA polymerase kappa (human) inhibition. purified Pol kappa, fluorescent DNA synthesis assay, 10 min. Q9UBT6. actives 0.53% (n = 400,000). Potency, µM (series often up to 107 µM), inactives show at the top dose activity, negative = inhibition, usual class: inhibitors; also: % is scaled to controls: 0 for no effect and ±100 for the full control effect
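Enzyme at 10 nM met test compounds for 15 min at room temperature. Substrate addition (50 nM final) began the reaction, which was monitored by fluorescence at 0 and 10 min.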
WRN helicase inh: inhibitors of human WRN helicase; Q14191; WRN helicase unwinding, fluorescent forked duplex, kinetic; Potency, µM (titrated, usually from 114 µM), without a hit: at the top dose activity change, negative = inhibition, hits mostly inhibitors; actives 0.46% (n = 360,000); AID 651768; also: % is scaled to controls: 0 for no effect and ±100 for the full control effect; nearly all actives have a fitted effect of over 55% in size
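Kinetic fluorescence helicase assay: unwinding of a quenched forked DNA duplex (100 nM final) with 2 mM ATP final raises red fluorescence (525/598 nm). Compounds sat 15 min at room temperature with 20 nM WRN beforehand.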
Numbers without * were called inactive; ? = inconclusive; nt = no result given; ! = a repeat was not active; [ ] = remark or other dose. Only some compounds are listed: those with a hit (about 2.5% of all), similar ones and a draw of the others. Calls follow the shape of the dose curve; as a rule, active = well fitted curve in the direction sought with a large enough effect; inconclusive = small, poorly fitted or top-dose-only effect, or another doubt; inactive = no such curve, though single readings can be large; an effect the other way counts as inactive or inconclusive. Potency is read from the fitted curve at half-maximal effect.

SMILES | Pol iota inh | Pol eta inh | Pol beta inh | L3MBTL1 block | Pol kappa inh | WRN helicase inh
O=C(Nc1ccc(Cl)cc1)Nc1ccc(N2CCCC2)c(S(=O)(=O)Nc2ccccc2Cl)c1 | 11% | -10% | -21% | -9% | -8% | -36%[57.1 µM]
O=C(N/N=C/C=C/c1ccccc1)C(O)c1ccccc1 (stereo not drawn) | 0% | -10% | nt | nt | -6% | -10%
O=C1C([N+](=O)[O-])=C(O)c2cccc3cccc1c23 | nt | nt | 11µM* | nt | nt | nt
CC1=NN(c2ccccc2)C(=O)/C1=C\c1ccc(Br)s1 | ? | 89µM* | 1% | ? | -18% | -13%[11.6 µM]
Cc1cc(Nc2ccccc2)c2c([N+](=O)[O-])ccc(C)c2n1 | 50% | -14% | 0% | 16µM* | -7% | -6%
CS(=O)(=O)c1ccc(Cl)c(NC(=O)C2CC(=O)N(Cc3ccccc3)C2)c1 (stereo not drawn) | 13% | 12% | ? | nt | 5% | 0%
CCc1ccc([C@H]2C(C(=O)O)=C[C@@H](CC)N2S(=O)(=O)c2ccc(C)cc2)cc1 | ? | -23% | nt | 3% | -12% | 5%
Cc1cc(NC(=O)CN2CCC(C)CC2)nc2c1c(=O)oc1ccccc12 | ? | -17% | -1% | nt | 89µM* | nt
Cc1ccccc1CNC1CCCCC1 | 5% | -19% | 0% | 7% | -27% | -11%
CCNC(=O)c1ccc2nc(-c3ccccc3)c(-c3ccccc3)nc2c1 | 2% | nt | nt | nt | -13% | nt
Cc1oc2c(c(=O)c1C)C(=O)CC(c1ccccc1)C2 (stereo not drawn) | 1% | -11% | 2% | 10% | -13% | -4%
COC(=O)c1ccc(NC(=O)c2cccc(NC(=O)c3ccco3)c2)cc1 | 33% | -8% | -20% | 4% | 1% | -23%
CSCC(=O)N1CCC(n2nccc2NC(=O)c2ccc3c(c2)OCO3)CC1 | ? | -19% | 11% | nt | 79µM* | 1%
CC(=O)Nc1ccc(Nc2nc3c(S(=O)(=O)c4cccc(Cl)c4)nnn3c3ccsc23)cc1 | 6% | 79µM* | 39% | nt | -1% | nt
O=C1C=CC(=O)N1c1ccc2ccccc2c1 | 14% | -16% | nt | nt | -12% | 50µM*
O=C(N/N=C/c1cc([N+](=O)[O-])ccc1O)c1cc(-c2ccccc2)nc2ccccc12 | 1% | -22% | -1% | ? | -8% | -26%[57.1 µM]
CCCN(CCC)CCCNC(=O)c1cc2c(-c3ccc(Cl)cc3)nn(C)c2s1 | -1% | -7% | 20µM* | nt | -10% | nt
CC(/C=C/c1ccco1)=N\NC(=O)c1cccnc1 | 40µM* | ? | ? | nt | ? | ?
O=C(/C=C/c1ccc2c(c1)OCO2)Nc1nc(-c2ccc(F)cc2F)cs1 | nt | nt | 22µM* | -10% | nt | nt
CCCn1c(S(=O)(=O)O)nc2ccccc21 | ? | 28µM* | -1% | nt | -8% | -3%
COCCNC(=O)C1CCC(CNS(=O)(=O)c2ccc(F)cc2)CC1 (stereo not drawn) | 28% | ? | 30% | nt | 5% | -14%
C(=C\c1ccco1)/c1nc2ccccc2[nH]1 | 2% | -19% | -17% | -25% | -3% | 1%
CCCCC1(CC)COC(c2ccccc2)OC1 (stereo not drawn) | -8% | -4% | nt | nt | -2% | 7%
Cc1ccc([C@H]2C(C(=O)O)=CC[C@@H](c3ccc(C(C)C)cc3)N2S(=O)(=O)c2ccc(C)cc2)cc1 | ? | ? | nt | -8% | -35% | -24%
c1ccc2c(c1)COC(CNC1CCCCC1)OC2 | -6% | -8% | 0% | -4% | -5% | 2%
SMILES | Pol iota inh | Pol eta inh | Pol beta inh | L3MBTL1 block | Pol kappa inh | WRN helicase inh
Cc1ccccc1N1CC(C(=O)Nc2nnc(SCc3ccccn3)s2)CC1=O (stereo not drawn) | ? | 50µM* | 79µM* | nt | -27% | -8%
O=C(Nc1nc2c(F)cc(F)cc2s1)c1ccc(S(=O)(=O)N2CCc3ccccc32)cc1 | ? | -11% | 32µM* | nt | -11%[60.1 µM] | nt
CCNC(=O)c1sc(-c2ccccc2)nc1C | 27% | -22% | 23% | 1% | -10% | -1%
CS(=O)(=O)N1N=C(c2cccs2)CC1c1ccc(Cl)o1 (stereo not drawn) | 15% | -21% | -1% | nt | -4% | 0%
CCOc1cc(/C=C2\SC(=S)N(NC(=O)c3cccnc3)C2=O)ccc1O | 28µM* | ? | ? | -23% | -31% | 56µM*
CCCCOc1ccc(C(=O)Nc2ccc(-c3nc4ccccc4s3)cc2C)cc1 | 28% | -12% | 16% | nt | -9% | nt
NC(=O)CN1C(=O)C(=O)N(Cc2ccc(F)cc2)C1=O | -18% | -21% | -6% | nt | 0% | 2%
Cc1cc(SCC(=O)c2cccc([N+](=O)[O-])c2)nc(=O)[nH]1 | ? | 20µM* | -25% | nt | 79µM* | -13%[11.6 µM]
Cc1c(NC(=O)NC(=O)c2ccc(F)cc2)c(=O)n(-c2ccccc2)n1C | -1% | -4% | 6% | -2% | -2% | -3%
O=C(Nc1cccc([N+](=O)[O-])c1)c1ccc2ccccc2c1O | 2% | -3% | 40µM* | -28% | -12% | 4%
O=C(CSCc1ccc(Cl)cc1)c1ccco1 | nt | nt | ? | -7% | nt | nt
COc1ccc(-c2nc(CS(=O)CC(=O)NC3CCCCC3C)c(C)o2)cc1OC (stereo not drawn) | -25% | -3% | 2% | nt | -6% | -5%
Cc1cc(N=Nc2ccc(C)c(N=Nc3cc(C)c(N)cc3N)c2)c(N)cc1N | ? | -9% | ? | nt | 50µM* | -7%[11.6 µM]
CCc1nnc(NC(=O)CSc2nc3[nH]c(=O)cc(O)c3s2)s1 | ? | ? | nt | -7% | ? | -25%
Cc1cc(C)n2c(=S)[nH]nc2n1 | 3% | -1% | 11% | -2% | -14% | 56µM*
CCOC(=O)C1(Cc2ccccc2C)CCCN(C(=O)c2ccc(OC)o2)C1 (stereo not drawn) | 18% | -4% | 37% | nt | 4% | 3%
O=C(CSc1ccc(-c2ccco2)nn1)N1CCCC1 | 8% | -17% | 30% | nt | -12% | -6%[57.1 µM]
CCN(C(=O)Cc1ccc(NC2=NC3CS(=O)(=O)CC3S2)cc1)c1ccccc1 (stereo not drawn) | 15% | -6% | -2% | -3% | 0% | 5%
